Source: PubChem BioAssay (NCI)
This is part of a sample that, as a whole, favours compounds with a hit. Of some 83,000 tested, about 20% had one in any assay.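 Compound tested at a single concentration for 48 hours in 96-well plates; a percent growth value below 10 was scored as active.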 Unmarked numbers belong to inactive results. The source made the active and inactive calls.

Key:
Test in all cases: NCI-60 one-dose screen, 48 h (100 = growth as untreated, 0 = no growth, -100 = all killed)
Conditions in all cases: 10 µM unless noted
DU-145 prostate = tested on: DU-145 prostate
K-562 leukemia = tested on: K-562 leukemia
MALME-3M melanoma = tested on: MALME-3M melanoma
MDA-MB-231 breast = tested on: MDA-MB-231 breast
RXF 393 renal = tested on: RXF 393 renal
SF-268 CNS = tested on: SF-268 CNS
SF-295 CNS = tested on: SF-295 CNS
SF-539 CNS = tested on: SF-539 CNS
UACC-257 melanoma = tested on: UACC-257 melanoma
M14 melanoma = tested on: M14 melanoma
HCT-15 colon = tested on: HCT-15 colon
HT29 colon = tested on: HT29 colon
SNB-75 CNS = tested on: SNB-75 CNS
SNB-19 CNS = tested on: SNB-19 CNS
U251 CNS = tested on: U251 CNS
PC-3 prostate = tested on: PC-3 prostate
SK-MEL-5 melanoma = tested on: SK-MEL-5 melanoma
UACC-62 melanoma = tested on: UACC-62 melanoma
LOX IMVI melanoma = tested on: LOX IMVI melanoma
SK-MEL-28 melanoma = tested on: SK-MEL-28 melanoma

Row | SMILES | growth (DU-145 prostate) | growth (K-562 leukemia) | growth (MALME-3M melanoma) | growth (MDA-MB-231 breast) | growth (RXF 393 renal) | growth (SF-268 CNS) | growth (SF-295 CNS) | growth (SF-539 CNS) | growth (UACC-257 melanoma) | growth (M14 melanoma) | growth (HCT-15 colon) | growth (HT29 colon) | growth (SNB-75 CNS) | growth (SNB-19 CNS) | growth (U251 CNS) | growth (PC-3 prostate) | growth (SK-MEL-5 melanoma) | growth (UACC-62 melanoma) | growth (LOX IMVI melanoma) | growth (SK-MEL-28 melanoma)
1 | O=C(Nc1ccccc1CNc1nc(Nc2ccc(OCCN3CCCC3)cc2)ncc1Cl)NC1CCCCC1 | 82.8% | 6.79% (active) | 67.7% | 69.7% | 56.8% | 73.1% | 82% | 84.3% | 78.3% | 31.1% | 60.7% | 9.11% (active) | 96.5% | 91.6% | 70.4% | 84% | 64.6% | 97.3% | 84.7% | 79.8%
2 | CCOC(=O)CSc1nc2sc3c(c2c(=O)n1-c1ccccc1)CCCCC3 | 108% | 98.4% | 109% | 105% | 119% | 104% | 96.3% | 101% | 96.8% | 108% | 104% | 102% | 112% | 89.2% | 93.4% | 109% | 97.6% | 99.5% | 101% | 112%
3 | N#C/C(=N\Nc1ccccc1)C(=O)Nc1cc(-c2ccccc2)nn1-c1ccccc1 | 51.5% | 25.9% | 4.67% (active) | 26.1% | 36.9% | 22.9% | 11.4% | 40.4% | 12.3% | 33.7% | 13.1% | 31.5% | 68.2% | 14.6% | 8.34% (active) | 10% | -27.5% (active) | 14.2% | 52.9% | 44.9%
4 | Cc1nn(C)c2ncnc(Nc3ccccc3Br)c12 | 103% | 97.1% | 111% | 85.2% | 104% | 99.2% | 95.8% | 99.9% | 105% | 101% | 101% | 97.7% | 111% | 101% | 95.3% | 102% | 97.7% | 93.3% | 101% | 102%
5 | C=C1C(=O)O[C@H]2[C@H]1CC/C(COC(=O)NCc1ccc(Cn3c(=O)sn(CCCC)c3=O)cc1)=C\CC[C@@]1(C)O[C@@H]21 | 20.2% | 0.885% (active) | -24.1% (active) | 38.4% | 33.5% | 82.4% | 101% | 59.6% | 50.8% | 6.26% (active) | 24.4% | 0.335% (active) | 82.7% | 100% | 60.4% | 59.9% | 96.3% | 53.3% | 26.8% | 55.5%
6 | COc1cccc(/C=C2\CCc3ccccc3C2=O)c1 | 97.8% | 35.1% | 80.7% | 89.9% | 90.2% | 90.3% | 88.9% | 91.5% | 80.8% | 90% | 87.2% | 77.1% | 97.4% | 75.7% | 83.2% | 83.4% | 76.8% | 80.1% | 80.2% | 118%
7 | Cc1ccc(OCCOCCOCCOCCOc2ccc(C)n(O)c2=S)c(=S)n1O | 17.5% | 16.2% | 15.6% | 34.9% | 38.6% | 11.4% | 18.2% | 5.23% (active) | -9.07% (active) | -16.1% (active) | 28.5% | 23.9% | 33.1% | 15.3% | 9.43% (active) | 32.7% | -15.8% (active) | -0.19% (active) | 4.26% (active) | 31%
